ADAM17 inh = ADAM17 inhibitors, primary screen, biochemical, QFRET. AID 720648, 2013. 370,000 compounds, 0.83% hits. inhibition, % at 6.95 µM. Disintegrin and metalloproteinase domain-containing protein 17 (Homo sapiens), P78536. recombinant ADAM17, EDANS/DABCYL FRET peptide cleavage;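 active = inhibition above the mean of compounds lying between control limits plus 3 SD, set per campaign, cut at about 8.5% in these data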;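 note: 0% = DMSO-only wells as the low control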
HGIII-sPLA2 inh = human group III sPLA2 inhibitors, primary screen, biochemical, QFRET, BODIPY PC-A2 liposome substrate | Group 3 secretory phospholipase A2 (Homo sapiens), Q9NZ20 | QFRET BODIPY PC-A2 liposome hydrolysis, fluorescence | inhibition, % at 12.2 µM | 370,000 compounds, 0.56% hits | AID 743126, 2013;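 active = inhibition above mean plus 3 SD of compounds lying within the high and low control bounds, cut at about 19% in these data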;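 note: 0% = median of test compound wells and 100% = no enzyme DMSO wells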
KLK7 zymogen act = proKLK7 zymogen activators, primary screen, biochemical, fluorescence intensity. activation, % at 7 µM. purified proKLK7, EDANS-DABCYL substrate fluorescence; 100% is mature enzyme control, 0% vehicle. AID 652039, 2013. 370,000 compounds, 0.9% hits;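 active = activation above the mean of all tested compounds plus 3 SD, computed per campaign excluding outliers beyond control limits, cut at about 13% in these data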
PLCg1 inh = PLC-gamma1 enzyme inhibitors, primary screen, biochemical, fluorescence, purified enzyme; 1-phosphatidylinositol 4,5-bisphosphate phosphodiesterase gamma-1 (Homo sapiens), P19174; fluorogenic substrate; inhibition, % at 12.2 µM; 370,000 compounds, 0.84% hits
ADAM10 inh = human ADAM10 inhibitors, primary screen, biochemical, QFRET, HTS; Disintegrin and metalloproteinase domain-containing protein 10 (Homo sapiens), O14672; recombinant ADAM10, EDANS/DABCYL FRET peptide cleavage, 3 h; inhibition, % at 7 µM; 370,000 compounds, 0.62% hits;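 active = inhibition above a per-campaign cutoff equal to the mean of compounds falling between control-based bounds plus 3 SD, cut at about 20% in these data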;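 note: 0% = DMSO wells while the 100% control is not disclosed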
PLCb3 inh = human PLC-beta3 inhibitors, primary screen, biochemical, fluorescence; Purified PLC-beta3, fluorogenic substrate; 370,000 compounds, 0.18% hits; AID 720704, 2013; 1-phosphatidylinositol 4,5-bisphosphate phosphodiesterase beta-3 (Homo sapiens), Q01970; inhibition, % at 12.2 µM; in the data active = inhibition above about 11%;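 note: 0% = median of compound wells on plate and 100% = full blocker control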
PLCg1 ctr = PLC-gamma1 enzyme inhibitors, counter-screen for PLC-beta3 inhibitor project, biochemical, fluorescence; shares compounds with PLCg1 inh; purified PLC-gamma1, fluorogenic substrate; inhibition, % at 12.3 µM; 3,300 compounds, 3.1% hits; AID 743258, 2014
PLCb3 confirm = PLC-beta3 inhibitor confirmation, biochemical, fluorescence, purified enzyme | shares compounds with PLCg1 inh | inhibition, % at 12.3 µM | 3,300 compounds, 1% hits | fluorogenic substrate fluorescence | AID 743261, 2014; in the data active = inhibition above about 11%
* hit, by the source's call; nt = no result given. An excerpt weighted towards active compounds, which were near 3.4% of everything screened. Cut-off read from the data, not from the text of the source, unless noted: active = inhibition above about 9.5%; inactive = the rest.

SMILES	ADAM17 inh	HGIII-sPLA2 inh	KLK7 zymogen act	PLCg1 inh	ADAM10 inh	PLCb3 inh	PLCg1 ctr	PLCb3 confirm
OC(c1ccc(Cl)c(F)c1)c1ncc(-c2ccc(Oc3ccccc3)cc2)[nH]1 (configuration not stated)	4.4	-1.3	0.9	-6.1	10.5	-13.7	nt	nt
O=C(NNS(=O)(=O)c1ccc(Cl)cc1)c1ccc(S(=O)(=O)N2CCCCC2)cc1	5.2	-31.3	0.7	5.0	19.4	11.1*	-4.1	-6.1
NC(=NCc1ccccc1)NC(=O)OCc1ccccc1	-2.0	6.9	0.2	-37.4	-2.5	1.3	nt	nt
CCc1nc2nc(C)c(NS(=O)(=O)c3ccc(F)cc3)c(=O)n2[nH]1	3.4	11.4	-1.1	11.0*	-2.9	8.1	-2.2	0.8
COc1ccc(N2CCN(CCNS(=O)(=O)c3ccc(F)cc3)CC2)cc1	0.4	1.0	-0.2	-1.7	-4.0	-0.1	nt	nt
CCn1nc(C(=O)O)c(=O)c2cc3c(cc21)OCO3	-6.5	14.4	0.8	10.3*	-9.2	0.5	-8.2	-4.3
O=C(NC1CCCCCCC1)C1CCN(S(=O)(=O)N2CCCC2)CC1	2.7	2.2	0.1	11.3*	5.3	2.7	-5.8	-5.7
Cc1ccc(CC(=S)N2CCOCC2)cc1	2.4	6.1	-0.1	4.0	0.4	3.4	nt	nt
COc1ccc(S(=O)(=O)N2CCN(Cc3ccc4c(c3)OCO4)CC2)cc1F	-2.7	-6.8	-0.6	0.2	2.2	-7.9	nt	nt
C/C=C/C(=O)OCC(=O)Nc1ccccc1Br	4.5	5.2	0.7	9.6*	13.8	-0.2	-6.4	-1.0
CN(C)S(=O)(=O)c1ccc(C(=O)N2CCCC2c2nc3ccccc3s2)cc1 (configuration not stated)	6.1	-17.0	0.0	7.6	4.4	10.8*	6.3	4.1
CN(CCC1CCCCO1)C(=O)c1cc(COc2ccc(F)cc2F)on1 (configuration not stated)	-0.7	-6.0	0.2	-0.7	-10.3	-0.8	nt	nt
O=C(NCc1ccc(F)cc1)C(C(=O)NCc1ccc(F)cc1)c1ncc(C(F)(F)F)cc1Cl	5.7	10.4	0.3	13.1*	0.5	7.7	-1.0	1.0
CCCNC(=O)C1(O)c2cc(Br)ccc2NC(=O)N1c1ccc(Cl)cc1 (configuration not stated)	-2.8	-2.2	-0.4	1.1	3.5	-3.2	nt	nt
COc1ccc(C(=O)COC(=O)[C@H](C)Nc2ccc(C(F)(F)F)cc2[N+](=O)[O-])cc1	5.5	8.1	1.1	11.5*	12.4	6.3	-0.8	-2.9
COc1ccc2c(c1)CNC2CS(=O)(=O)NCC(C)C (configuration not stated)	-22.3	4.2	-3.3	-33.2	-79.1	-44.3	nt	nt
COC(=O)COc1ccc(S(=O)(=O)NCc2ccco2)cc1Cl	-1.5	-8.2	-0.2	11.0*	5.3	10.2	-3.4	-5.6
CCC1CCC2(CC1)NC(=O)N(CC(=O)Nc1cccc(S(=O)(=O)N(C)c3ccccc3)c1)C2=O (configuration not stated)	8.2	-34.8	0.7	-0.3	12.1	-1.9	nt	nt
C=CCN=C1NC(c2ccc(Cl)cc2)C(C(=O)OC)=C(C)N1C (configuration not stated)	0.9	1.7	0.2	2.9	-4.8	2.1	nt	nt
CCCCn1nnnc1C1c2ccccc2OCC(=O)N1Cc1ccc2c(c1)OCO2 (configuration not stated)	-2.1	-3.0	0.0	0.3	1.2	0.3	nt	nt
S=C(Nc1ccc(Cl)cc1)NC1CCCCC1	-9.0	16.3	-1.2	-2.6	-19.4	-11.7	nt	nt
CCCCCn1cc(CCC(=O)Nc2ccc(Oc3cccnc3)cc2)c2ccccc21	4.5	-44.7	0.1	-1.7	3.5	-10.6	nt	nt
CC(=O)C(N=Nc1ccccc1)(Sc1nnc(-c2ccccc2)n1-c1ccccc1)C(=O)Nc1ccccc1 (configuration not stated)	4.0	8.6	-1.9	-4.0	14.7	-6.8	nt	nt
COc1ccc([N+](=O)[O-])cc1NS(=O)(=O)c1cc(C(=O)O)ccc1OC	0.2	-1.1	0.1	9.5*	7.5	-2.9	-2.4	-1.4
CCOc1ccc(N(CC(=O)NC2CCCC2)C(=O)CCCC(=O)Nc2ccccn2)cc1	7.7	12.7	0.8	5.0	12.0	14.6*	0.9	-6.0
SMILES	ADAM17 inh	HGIII-sPLA2 inh	KLK7 zymogen act	PLCg1 inh	ADAM10 inh	PLCb3 inh	PLCg1 ctr	PLCb3 confirm
O=S1(=O)c2ccc(Br)cc2OC[C@@H](Cc2ccccc2)N1Cc1cn(Cc2ccc(C(F)(F)F)cc2)nn1	-2.7	-0.8	-0.3	-0.3	5.3	0.7	nt	nt
CCCN1C(=O)C2(OCCO2)c2cc(Cl)ccc21	0.1	-1.1	0.2	1.0	1.2	-3.7	nt	nt
COC(=O)C1=C(C)N(Cc2cccc(C(F)(F)F)c2)C(=NCc2ccc(C(F)(F)F)cc2)NC1c1ccc(C(F)(F)F)cc1 (configuration not stated)	5.5	-11.2	-0.5	12.8*	10.4	7.8	5.3	4.7
CN1CCN(c2nc3c(c(=O)[nH]c(=O)n3C)n2CC(N)=O)CC1	6.3	4.8	-0.4	13.5*	7.7	8.2	-5.0	-1.7
CCOC(=O)C1CCN(C(=O)c2ccc3c(c2)OCCO3)CC1	-2.4	10.1	-0.4	11.9*	-16.8	-7.6	-1.1	0.6
O=S1(=O)CC2c3ccccc3CN2CN1C1CCCC1 (configuration not stated)	1.7	7.0	0.2	-6.3	3.9	-4.4	nt	nt
COC(=O)C1=C(C)N(Cc2ccccc2)C(=S)NC1c1ccc(Br)cc1 (configuration not stated)	3.2	19.1	-0.6	9.7*	4.9	3.7	-1.1	-0.1
O=C(NC1CCCN(Cc2ccc(Cl)cc2)C1)c1ccnc(Cl)c1 (configuration not stated)	6.0	-6.6	-0.1	11.1*	9.8	-13.4	-7.8	-2.2
CC(=O)Nc1ccc(N2CC(C)(C)C2=O)cc1	7.4	9.3	-0.5	13.0*	3.2	5.4	-3.1	0.8
Cn1c(=O)c2ccccc2n(C)c1=O	-2.1	14.9	-0.1	1.0	-21.5	3.3	nt	nt
O=C(O)c1cccc(Nc2cc(Cl)c3nonc3c2[N+](=O)[O-])c1	5.5	6.5	0.1	12.9*	10.1	3.3	-0.5	2.5

Screens deposited in PubChem BioAssay by The Scripps Research Institute Molecular Screening Center.
